Sampled rows, rich in hits. Any-hit rate of the full collection: about 2.2%.
GLP1R inv ag = acts as inverse agonist at human GLP-1 receptor | P43220 | HEK293 GLP-1R CRE-luciferase, luminescence, 24 h; GLP-1R form is constitutively active | Potency, µM (series often up to 38.3 µM), most hits filed as inhibitors | actives 1.6% (n = 410,000); also: nearly all actives have a fitted effect of over 55% in size
Target sequence (P43220 whole entry, looked up): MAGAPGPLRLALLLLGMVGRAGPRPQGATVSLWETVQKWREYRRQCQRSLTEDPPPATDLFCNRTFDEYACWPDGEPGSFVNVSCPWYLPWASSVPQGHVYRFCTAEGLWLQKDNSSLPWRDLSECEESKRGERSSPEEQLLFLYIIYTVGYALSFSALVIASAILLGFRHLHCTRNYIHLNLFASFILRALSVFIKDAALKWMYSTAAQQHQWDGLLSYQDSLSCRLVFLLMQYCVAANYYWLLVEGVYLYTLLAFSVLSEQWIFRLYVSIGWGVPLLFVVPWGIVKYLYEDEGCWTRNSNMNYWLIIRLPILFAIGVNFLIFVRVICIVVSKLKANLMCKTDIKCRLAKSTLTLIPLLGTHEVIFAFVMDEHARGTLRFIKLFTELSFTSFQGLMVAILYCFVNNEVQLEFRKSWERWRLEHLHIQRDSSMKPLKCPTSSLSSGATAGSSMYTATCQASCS
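Luminescence readout: a drop in cAMP-driven luciferase signal flags inverse agonism at a constitutively active GLP-1R stably expressed in HEK293. Compound exposure lasted 24 hr at 37 deg C, 5% CO2.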
CCT modulator = changes cytosolic chaperonin activity | purified chaperonin ATPase assay, HTRF ADP detection, 30 min | actives 0.3% (n = 360,000) | activity change, % (concentration not given with the values), hits read low | AID 651819; in the data active = activity change below about -30%
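ATPase activity: ADP formed was measured by HTRF Transcreener (665/615 nm ratio) after 30 min at 37 deg C with 10 uM ATP. Compounds screened at one 76 uM concentration against 40 or 20 nM TRiC in Tris pH 7.4/KCl/MgCl2/DTT buffer.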
uPA generation = inhibitors of cell surface uPA generation | Potency, µM (series often up to 38.3 µM), most hits filed as inhibitors | AID 540303 | cell surface uPA generation assay, qHTS | actives 0.31% (n = 330,000); active = well fitted inhibition curve with a large enough effect; inconclusive = small, poorly fitted or top-dose-only effect; inactive = no such curve, though single readings can be large or run the other way; tested in mouse RAW 264.7 cells; also: nearly all actives have a fitted effect of over 55% in size
MmCpn inh = M. maripaludis TRiC chaperonin inhibition | purified Mm-Cpn ATPase, ADP Transcreener TR-FRET | Potency, µM (top dose mostly 76.9 µM), usual class: inhibitors | actives 0.031% (n = 330,000); also: nearly all actives have a fitted effect of over 80% in size
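Reaction buffer contained 30 mM Tris pH 7.4, 100 mM KCl, 5 mM MgCl2 and 1 mM DTT. Mm-CPN (25 nM final) hydrolysed 10 uM ATP over 30 min at 37°C; ADP was read by HTRF.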
HEK293 tox = cytotoxic in the GLP-1 receptor inverse agonist counter-screen; HEK293 cAMP-luciferase reporter cells, luminescence, 24 h; Potency, µM (series often up to 38.3 µM), usual class: inhibitors; actives 0.13% (n = 410,000);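 also: loss of luciferase light is scored as toxicity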
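MLSMR compounds, 24 hr on cells at 37 deg C/5% CO2; luminescence after luciferase reagent (12 min RT). Inhibition counted as the undesired cytotoxic outcome.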
GLP-1R agonist = GLP-1 receptor (human) agonism; P43220; HEK293 GLP-1R CRE-luciferase, luminescence, 4-6 h; cells express a hypersensitive GLP-1R form; Potency, µM (titrated, usually from 45.6 µM), most hits filed as activators; actives 0.007% (n = 380,000); AID 624172
Of the large screens only hits and unclear results are named; the others gave an inactive call. Unless noted, calls follow the shape of the dose curve; as a rule, active = well fitted curve in the direction sought with a large enough effect; inconclusive = small, poorly fitted or top-dose-only effect, or another doubt; inactive = no such curve, though single readings can be large; an effect the other way counts as inactive or inconclusive.

COc1ccc(/C=C2\SC(=S)N(CCC(=O)NCCCn3ccnc3)C2=O)cc1	GLP1R inv ag inconclusive
CCCCN(C)C(=S)Nc1ccc2nc(N3CCN(CC)CC3)cc(C)c2c1	GLP1R inv ag inconclusive
COc1ccc(CC(=O)Nc2c(C(=O)N3CCN(c4ncccn4)CC3)oc3ccccc23)cc1	CCT modulator -68.4
Cc1ccc([N+](=O)[O-])cc1N=C(c1cccc(Br)c1)N1CCOCC1	GLP1R inv ag 7.9µM
CCCSc1ncc(Cl)c(C(=O)N(Cc2ccc(N(C)C)cc2)C2CCS(=O)(=O)C2)n1 (centres undefined)	none (no result: CCT modulator, uPA generation, MmCpn inh, GLP-1R agonist)
COc1ccc(-c2nnc(SCC(=O)NC(C)c3ccccc3)o2)cc1 (centres undefined)	CCT modulator -50
COc1ccc(-c2nc3c4ccccc4n(CC(=O)N4CCN(c5ccccc5OC)CC4)c(=O)n3n2)cc1	none (no result: CCT modulator, uPA generation, MmCpn inh, GLP-1R agonist)
COc1ccc(-c2nc3ccccc3c(=O)[nH]2)cc1	none
CCCCCn1c(=O)[nH]c2cc(C(=O)NCCN3CCCCC3C)ccc2c1=O (centres undefined)	GLP1R inv ag inconclusive
CCc1ccc(/C=C/c2c([N+](=O)[O-])c(=O)n(C)c(=O)n2C)cc1	GLP1R inv ag inconclusive, uPA generation 6.3µM
Cc1cccc(NC(=O)Cn2nc(-c3ccccc3)c3cnc4ccccc4c32)c1	none (no result: CCT modulator, uPA generation, MmCpn inh, GLP-1R agonist)
O=C(CC(c1ccccc1)c1cc(Br)ccc1O)N1CCCCC1 (centres undefined)	GLP1R inv ag 10µM
CC1=Nc2cc(C(=O)NC3CCCC3)ccc2Sc2ccc(C)cc21	GLP1R inv ag 5.01µM, HEK293 tox inconclusive (no result: CCT modulator, uPA generation, MmCpn inh)
CCOc1ccc(C(C)=O)cc1COC(=O)CNC(=O)C12CC3CC(CC(C3)C1)C2	GLP1R inv ag 3.5µM
CC(C)c1ccc(NC(=O)c2ccc(CN3CC(=O)N4CCCCC4C3=O)cc2)cc1 (centres undefined)	none (no result: CCT modulator, uPA generation, MmCpn inh, GLP-1R agonist)
Cc1cc(S(=O)(=O)C(CNC(=O)c2ccc(OC(C)C)cc2)c2cccs2)ccc1F (centres undefined)	none (no result: CCT modulator, uPA generation, MmCpn inh, GLP-1R agonist)
c1coc(CN(Cc2cccs2)Cc2nnnn2C2CCCCC2)c1	GLP1R inv ag inconclusive
CCc1ccccc1NC(=O)N1CCN(c2cc(-c3noc(C)n3)ccc2C)CC1	none (no result: CCT modulator, uPA generation, MmCpn inh)
COc1ccc2cc(C(=O)N(C)Cc3ccccc3)[nH]c2c1	none
Cc1ccc2onc(CNC(=O)NCc3ccccc3)c2c1	none (no result: CCT modulator, uPA generation, MmCpn inh, GLP-1R agonist)
C=CCC1(CC=C)CCCN1C(=O)c1cc(COc2ccc(C)nc2)on1	GLP1R inv ag inconclusive, uPA generation inconclusive
CCC(C(=O)Nc1cccc(S(=O)(=O)N(C)c2ccccc2)c1)c1ccccc1 (centres undefined)	GLP1R inv ag 7.1µM
Cc1ccc(C)c(NC(=O)CCN2CCc3ccccc3C2)c1	GLP1R inv ag 11.2µM
CCCC(CC)Sc1nc2c([nH]1)c(=S)n(C)c(=O)n2C (centres undefined)	GLP1R inv ag inconclusive, HEK293 tox 0.89µM (no result: MmCpn inh)
Cc1ccc(CNC(=S)N(C)C)cc1	none
COc1ccc(S(=O)(=O)NCCc2sc3nc(-c4ccc(C)cc4)nn3c2C)cc1C	GLP1R inv ag inconclusive (no result: CCT modulator, uPA generation, MmCpn inh, GLP-1R agonist)
CC(C)CN=C(NS(=O)(=O)c1ccccc1)C(Cl)(Cl)Cl	GLP1R inv ag 7.94µM
COc1ccc(C(=O)NN/C(C)=C/C(=O)C(F)(F)C(F)(F)C(F)(F)F)cc1	GLP1R inv ag 5.01µM
Cc1ccc(OC(C)C(=O)Nc2ccc(C)c(S(=O)(=O)Nc3ccc(C)cc3C)c2)cc1 (centres undefined)	GLP1R inv ag 4µM
Cc1ccc(-c2nnn(CC(=O)N(CCN3CCOCC3)C(C(=O)NC(C)(C)C)c3ccco3)n2)cc1 (centres undefined)	CCT modulator -63
Cc1nn2c(=O)cc(COC(=O)c3ccccc3NC(=O)C(C)C)nc2s1	none (no result: CCT modulator, uPA generation, MmCpn inh, GLP-1R agonist)
Cc1ccc2c(c1)/C(=C/c1ccc(F)cc1)C(=O)N2	GLP1R inv ag inconclusive
CC(C)N(C(=O)Cn1c(-c2ccccc2Cl)nc2ccccc21)c1ccccc1	CCT modulator -55
CC(C)CC(NS(=O)(=O)c1ccccc1)C(=O)O (centres undefined)	none
O=C1c2ccccc2C2=Nc3ccccc3SC(c3ccc(Cl)cc3)C12 (centres undefined)	GLP1R inv ag 13µM, HEK293 tox inconclusive
O=C(NCc1ccccc1)c1ccc(C2SCC(=O)N2Cc2ccccc2)cc1 (centres undefined)	GLP1R inv ag 10µM
CCOC(=O)CC1(NC(=O)c2cc(COc3ccc(F)c(F)c3)on2)CCCCC1	GLP1R inv ag 10µM
O=C(NCC(c1ccco1)N1CCCC1)c1cc2cc(Cl)ccc2o1 (centres undefined)	GLP1R inv ag 10µM
CCOC(=O)c1c(NC(=O)CSc2nnnn2-c2ccccc2OCC)sc2c1CC(C)(C)NC2(C)C	GLP1R inv ag 10µM, HEK293 tox inconclusive
Cc1ccc(C2=N/C(=C\c3ccc(F)cc3)C(=O)N2)cc1	CCT modulator -44
CCOC(=O)C1=C(N)Oc2cc(O)ccc2C1c1ccc([N+](=O)[O-])cc1 (centres undefined)	GLP1R inv ag 10µM
Cc1cccc(NC(=O)C(Cc2ccccc2)n2cccc2)c1C (centres undefined)	GLP1R inv ag inconclusive (no result: CCT modulator, uPA generation, MmCpn inh, GLP-1R agonist)
O=[N+]([O-])c1ccc(/C=N/NC(=S)Nc2ccccc2F)o1	HEK293 tox inconclusive
CC/C=C(\C(=O)N[C@H]1C(=O)N2C(C(=O)OCOC(=O)C(C)(C)C)=C(COC(N)=O)CS[C@H]12)c1csc(N)n1	none (no result: GLP1R inv ag, CCT modulator, uPA generation, MmCpn inh, HEK293 tox)
Cc1ccc(-n2nnnc2SCCNS(=O)(=O)c2ccccc2)cc1C	GLP1R inv ag 11.2µM
CCCCCn1c(=N)n(CC(O)COc2cccc(C)c2)c2ccccc21 (centres undefined)	GLP1R inv ag 11µM, HEK293 tox inconclusive (no result: CCT modulator, uPA generation, MmCpn inh, GLP-1R agonist)
CCc1ccccc1N(CC)C(=O)c1c(C)oc2ncnc(N3CCOCC3)c12	none (no result: CCT modulator, uPA generation, MmCpn inh, GLP-1R agonist)
CCCCSc1nc2c([nH]1)c(=S)n(C)c(=O)n2C	GLP1R inv ag inconclusive, HEK293 tox inconclusive (no result: MmCpn inh)
CN(C)C(CNC(=O)c1cc(S(=O)(=O)N(C)c2ccc(F)cc2)ccc1Cl)c1ccco1 (centres undefined)	GLP1R inv ag inconclusive
Nc1cc(=O)[nH]c(SCc2ccc(Cl)cc2)n1	none
O=C(CCN1C(=O)/C(=C\c2ccccc2)SC1=S)N1CCOCC1	HEK293 tox inconclusive
COc1cc(OC)cc(-c2nnc(SCC(=O)N(Cc3ccccc3)C(C)(C)C)o2)c1	GLP1R inv ag 8.9µM
